# Source: PubChem BioAssay (NCATS)
# Results filed as inconclusive are left out. A call without a number means that no potency is given here. Activity calls are given as the source filed them. Unless noted, the call rests on the fitted dose curve.
# What was measured:
# [1] = qHTS for Inhibitors of the Functional Ribonucleoprotein Complex (vRNP) of Lassa (LASV) Arenavirus: LASV Primary Screen - GLuc reporter signal (AID 1347082; calls by dose curve; tested in HEK293 reporter line; further: nearly all actives have a fitted effect of over 60% in size)
# [2] = qHTS for Inhibitors of the Functional Ribonucleoprotein Complex (vRNP) of Lassa (LASV) Arenavirus: Viability assay - alamar blue signal for LASV Primary Screen (AID 1347083; calls by dose curve; tested in HEK293 reporter line; further: nearly all actives have a fitted effect of over 80% in size)
# [3] = qHTS for Inhibitors of the Functional Ribonucleoprotein Complex (vRNP) of Lymphocytic Choriomeningitis Arenaviruses (LCMV): Viability assay - alamar blue signal for LCMV Primary Screen (AID 1347085; calls by dose curve; tested in HEK293 reporter line; further: nearly all actives have a fitted effect of over 80% in size)
# [4] = molecular target: Nucleoprotein (Lymphocytic choriomeningitis virus (strain Armstrong)) (UniProt P09992); test: qHTS for Inhibitors of the Functional Ribonucleoprotein Complex (vRNP) of Lymphocytic Choriomeningitis Arenaviruses (LCMV): LCMV Primary Screen - GLuc reporter signal (AID 1347086); further: nearly all actives have a fitted effect of over 70% in size
# [5] = qHTS for inhibitors of Rabies Virus screened against the NCATS CANVASS Library (AID 1347402)
# [6] = Cytotoxicity counterscreen for inhibitors of SARS-CoV-2 cell entry (AID 1645845); further: nearly all actives have a fitted effect of over 50% in size
# Summary of the method: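 Counterscreen run in the same HEK293-ACE2 line as the pseudotyped-particle entry assay, without particles. Viability after 48 h at 37 C was read as ATP luminescence, scaled between cell-containing and cell-free wells.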
# [7] = Primary qHTS for inhibitors of SARS-S pseudo-typed particle cell entry (AID 1479145); further: nearly all actives have a fitted effect of over 45% in size
# [8] = Primary qHTS for Huh7 cytotoxicity: counterscreen for inhibitors of MERS-S pseudotyped particle cell entry (AID 1479147); conditions: outcome: dose series up to 57.1 µM unless noted
# [9] = Primary qHTS for inhibitors of MERS-S pseudo-typed particle cell entry (AID 1479149); further: nearly all actives have a fitted effect of over 60% in size
# [10] = Primary qHTS for Vero E6 cytotoxicity: counterscreen for inhibitors of SARS-S pseudo-typed particle cell entry (AID 1479150); conditions: outcome: dose series up to 57.1 µM unless noted
# [11] = Primary qHTS to identify inhibitors of SARS-CoV-2 cell entry (AID 1645846); conditions: activity change, negative = inhibition: at 57.1 µM (top of the series) unless noted; further: nearly all actives have a fitted effect of over 45% in size
# Summary of the method: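 HEK293-ACE2 (Expi293F, stable hACE2), 1500 cells/well, o/n 37C; cpd 23 nL pin, 1 h; MLV-PP w/ SARS-CoV-2-S (Wuhan-Hu-1, Δ19 C-term); 48 h 37C; Bright-Glo luminescence; normalized vs S-PP and bald PP.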
# [12] = test system: Zika virus NS2B-NS3 protease; test: Primary screen GU AMC qHTS for Zika virus inhibitors (AID 1347154; active means well fitted curve in the direction sought with a large enough effect; an effect the other way counts as inactive or inconclusive; further: nearly all actives have a fitted effect of over 70% in size)
# Summary of the method: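 Unlinked Zika NS2B hydrophilic domain–NS3 protease complex at 25 nM in 10 mM Tris-HCl pH 8.0, 0.01% Tween 20, with an AMC peptide substrate. Fluorescence change (340/450 nm) over 15 min at room temperature, normalized to controls, fitted to 4-parameter Hill.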
# [13] = Primary qHTS for small molecule stabilizers of the endoplasmic reticulum resident proteome: Secreted ER Calcium Modulated Protein (SERCaMP) assay (AID 1508630; active means well fitted curve in the direction sought with a large enough effect; an effect the other way counts as inactive or inconclusive)
# Summary of the method: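 The SH-SY5Y reporter protocol was run at 3 concentrations up to 38.3 uM (primary) or 11 concentrations (follow-up): 16 h compound, 100 nM thapsigargin for 4 h, then extracellular luciferase luminescence.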
# [14] = Confirmatory qHTS for VERO E6 Cytotoxicity Assay: Counterscreen for SARS-CoV-2 CPE Assay (AID 1508605); further: nearly all actives have a fitted effect of over 60% in size
# Sequence of Nucleoprotein (Lymphocytic choriomeningitis virus (strain Armstrong)) (P09992 whole entry, looked up): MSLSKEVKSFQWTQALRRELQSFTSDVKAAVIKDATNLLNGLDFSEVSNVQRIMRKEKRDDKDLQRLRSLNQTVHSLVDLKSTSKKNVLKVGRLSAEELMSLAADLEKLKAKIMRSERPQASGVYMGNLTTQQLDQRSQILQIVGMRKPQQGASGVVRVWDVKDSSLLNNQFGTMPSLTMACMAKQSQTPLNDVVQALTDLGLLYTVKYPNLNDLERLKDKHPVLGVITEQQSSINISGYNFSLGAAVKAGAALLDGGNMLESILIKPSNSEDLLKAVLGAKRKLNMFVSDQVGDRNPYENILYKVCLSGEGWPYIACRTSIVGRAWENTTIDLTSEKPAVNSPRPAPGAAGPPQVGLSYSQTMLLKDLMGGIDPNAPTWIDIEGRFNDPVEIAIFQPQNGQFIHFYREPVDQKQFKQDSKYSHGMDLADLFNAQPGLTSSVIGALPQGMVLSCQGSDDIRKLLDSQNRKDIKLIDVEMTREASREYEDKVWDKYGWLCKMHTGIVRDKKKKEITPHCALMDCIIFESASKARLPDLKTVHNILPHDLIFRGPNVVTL
smiles,measurement,setting,value
O=c1cc(-c2ccccc2)oc2cc(O)c(O)c(O)c12,Potency,[1],inactive
same,Potency,[2],inactive
same,Potency,[3],inactive
same,Potency,[4],inactive
same,outcome,[5],inactive
same,Potency,[6],inactive
COc1cc(C)c(C=CC(C)=CC=CC(C)=CC(=O)O)c(C)c1C,Potency,[1],inactive
same,Potency,[2],inactive
same,Potency,[3],inactive
same,Potency,[4],inactive
same,Potency,[7],inactive
same,outcome,[8],inactive
same,Potency,[9],inactive
same,outcome,[10],inactive
same,Potency,[6],inactive
same,Potency,[11],inactive
c1cncc(C2CCCN2)c1 (stereo unspecified),Potency,[1],inactive
same,Potency,[2],inactive
same,Potency,[3],inactive
same,Potency,[4],inactive
same,Potency,[12],inactive
same,Potency,[13],inactive
C[C@H]1CC[C@@H]2N(C1)C[C@H]1[C@@H]3C[C@H]4[C@@H](CC(=O)[C@H]5C[C@@H](O)CC[C@@]54C)[C@@H]3CC[C@H]1[C@]2(C)O,Potency,[1],inactive
same,Potency,[2],inactive
same,Potency,[3],inactive
same,Potency,[4],inactive
same,Potency,[12],inactive
same,Potency,[13],inactive
COc1cc2oc3ccccc3c(=O)c2cc1OC,Potency,[1],inactive
same,Potency,[2],inactive
same,Potency,[3],inactive
same,Potency,[4],inactive
same,outcome,[5],inactive
Cc1cc(O)c2c(c1)O[C@@]1(C)CC[C@H]3C(C)(C)CCCC34CO[C@@H]2[C@H]41 (stereo partly specified),Potency,[1],inactive
same,Potency,[2],inactive
same,Potency,[3],inactive
same,Potency,[4],inactive
same,Potency,[7],inactive
same,outcome,[8],inactive
same,Potency,[9],inactive
same,outcome,[10],inactive
same,Potency,[14],inactive
same,Potency,[6],inactive
same,"activity change, negative = inhibition",[11],-25.2%
O=C(O)C(O)Cc1ccc(O)c(O)c1 (stereo unspecified),Potency,[1],inactive
same,Potency,[2],inactive
same,Potency,[3],inactive
same,Potency,[4],inactive
same,outcome,[5],inactive
same,Potency,[6],inactive
same,"activity change, negative = inhibition",[11],-13% [at 114 µM]
